# According to the supplement of paper PMC11006884:
# About 6,500 targets were measured; listed, in parts, are those with a hit and a random draw of the rest. About 2% of all pairs of compound and target were hits. Unmarked numbers belong to inactive results.
# Compound: COC(=O)C#Cc1ccccc1 [methyl 3-phenylpropiolate]
# Assay: log2 ratio of iodoacetamide-alkyne labeling of the cysteine site, DMSO over compound (competition); higher = stronger covalent engagement of the cysteine by the compound, active = 1 or more
# Conditions: 500 µM; treatment time 1 h; system: HEK293T cell lysate
# Method in brief: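 Three replicates, each with duplicate channels, were prepared from HEK293T lysate (2 mg/mL) treated with vehicle or electrophile at 500 µM for 1 h at ambient temperature. Iodoacetamide alkyne was then applied for 1 h, and samples were clicked to sCIP-TMT reagents, pooled, trypsin-digested overnight at 37 °C, enriched on streptavidin, acid-eluted and analysed on Orbitrap Eclipse LC-MS/MS with FAIMS, with FragPipe quantification. The log2 competition ratio per cysteine is the mean control-channel divided by the mean compound-channel reporter intensity. Cysteines quantified in only one replicate were left out.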
# Chain of UniProt Q13643 (Q13643 whole entry, looked up): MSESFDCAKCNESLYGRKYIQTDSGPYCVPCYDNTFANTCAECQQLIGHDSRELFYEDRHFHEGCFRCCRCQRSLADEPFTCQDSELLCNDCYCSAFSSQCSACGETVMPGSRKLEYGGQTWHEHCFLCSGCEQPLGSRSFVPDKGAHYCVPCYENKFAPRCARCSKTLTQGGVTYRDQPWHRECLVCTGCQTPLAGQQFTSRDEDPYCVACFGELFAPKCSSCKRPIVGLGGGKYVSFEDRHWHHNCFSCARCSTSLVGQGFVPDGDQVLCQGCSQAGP
# Chain of UniProt Q14676 (Q14676 whole entry, looked up): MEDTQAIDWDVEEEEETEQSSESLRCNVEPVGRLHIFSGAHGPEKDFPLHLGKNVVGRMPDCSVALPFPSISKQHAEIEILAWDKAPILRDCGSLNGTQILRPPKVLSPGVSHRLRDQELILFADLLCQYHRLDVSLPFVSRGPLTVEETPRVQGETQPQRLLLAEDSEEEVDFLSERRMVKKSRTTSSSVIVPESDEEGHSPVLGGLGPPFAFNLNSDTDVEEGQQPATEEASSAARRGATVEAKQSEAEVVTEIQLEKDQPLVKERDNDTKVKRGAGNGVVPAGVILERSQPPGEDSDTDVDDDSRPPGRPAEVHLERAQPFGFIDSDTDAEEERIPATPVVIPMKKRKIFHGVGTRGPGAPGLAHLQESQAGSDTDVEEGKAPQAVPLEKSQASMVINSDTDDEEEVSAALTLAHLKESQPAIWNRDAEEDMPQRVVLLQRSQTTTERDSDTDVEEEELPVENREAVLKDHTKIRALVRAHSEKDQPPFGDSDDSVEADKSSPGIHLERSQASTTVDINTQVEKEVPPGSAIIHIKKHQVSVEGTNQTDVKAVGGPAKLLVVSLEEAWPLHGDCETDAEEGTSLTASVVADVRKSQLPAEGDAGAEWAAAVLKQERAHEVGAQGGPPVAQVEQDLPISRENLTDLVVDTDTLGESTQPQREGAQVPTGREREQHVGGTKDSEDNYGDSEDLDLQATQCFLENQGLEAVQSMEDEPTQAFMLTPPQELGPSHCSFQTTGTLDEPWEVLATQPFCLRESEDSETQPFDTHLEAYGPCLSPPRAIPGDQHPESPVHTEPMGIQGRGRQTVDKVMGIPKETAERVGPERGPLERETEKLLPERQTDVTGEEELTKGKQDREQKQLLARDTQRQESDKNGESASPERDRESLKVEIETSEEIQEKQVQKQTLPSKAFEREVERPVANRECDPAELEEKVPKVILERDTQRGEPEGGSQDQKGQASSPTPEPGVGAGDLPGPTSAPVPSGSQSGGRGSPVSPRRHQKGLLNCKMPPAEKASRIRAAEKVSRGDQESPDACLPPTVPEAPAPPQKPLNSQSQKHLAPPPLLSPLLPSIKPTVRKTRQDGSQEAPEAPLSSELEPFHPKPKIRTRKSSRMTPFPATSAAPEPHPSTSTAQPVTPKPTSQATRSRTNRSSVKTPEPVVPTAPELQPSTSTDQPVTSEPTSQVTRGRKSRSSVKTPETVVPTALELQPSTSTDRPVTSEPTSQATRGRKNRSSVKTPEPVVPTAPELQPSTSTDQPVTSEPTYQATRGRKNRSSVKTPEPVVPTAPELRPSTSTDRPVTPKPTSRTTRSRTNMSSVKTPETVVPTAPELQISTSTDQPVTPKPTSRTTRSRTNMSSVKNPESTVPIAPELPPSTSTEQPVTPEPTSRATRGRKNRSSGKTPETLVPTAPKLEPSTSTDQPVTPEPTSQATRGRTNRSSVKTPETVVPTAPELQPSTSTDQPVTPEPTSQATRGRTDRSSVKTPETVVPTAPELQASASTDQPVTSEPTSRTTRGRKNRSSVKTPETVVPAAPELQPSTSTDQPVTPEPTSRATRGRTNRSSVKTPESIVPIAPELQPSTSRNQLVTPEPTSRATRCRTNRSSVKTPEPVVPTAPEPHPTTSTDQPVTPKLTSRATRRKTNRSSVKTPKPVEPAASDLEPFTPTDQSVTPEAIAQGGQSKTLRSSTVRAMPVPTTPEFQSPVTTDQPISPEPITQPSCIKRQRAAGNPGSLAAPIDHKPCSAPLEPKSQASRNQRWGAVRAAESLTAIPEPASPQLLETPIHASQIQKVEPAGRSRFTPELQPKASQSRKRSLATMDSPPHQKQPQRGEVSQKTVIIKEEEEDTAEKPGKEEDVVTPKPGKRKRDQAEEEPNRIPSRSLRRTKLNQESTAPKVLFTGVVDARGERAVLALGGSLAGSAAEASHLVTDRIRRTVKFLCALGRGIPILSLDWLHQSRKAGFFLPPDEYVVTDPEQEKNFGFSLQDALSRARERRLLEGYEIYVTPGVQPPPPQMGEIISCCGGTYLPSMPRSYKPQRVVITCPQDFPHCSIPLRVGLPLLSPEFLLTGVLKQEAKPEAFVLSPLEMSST
# Chain of UniProt Q13642 (Q13642 whole entry, looked up): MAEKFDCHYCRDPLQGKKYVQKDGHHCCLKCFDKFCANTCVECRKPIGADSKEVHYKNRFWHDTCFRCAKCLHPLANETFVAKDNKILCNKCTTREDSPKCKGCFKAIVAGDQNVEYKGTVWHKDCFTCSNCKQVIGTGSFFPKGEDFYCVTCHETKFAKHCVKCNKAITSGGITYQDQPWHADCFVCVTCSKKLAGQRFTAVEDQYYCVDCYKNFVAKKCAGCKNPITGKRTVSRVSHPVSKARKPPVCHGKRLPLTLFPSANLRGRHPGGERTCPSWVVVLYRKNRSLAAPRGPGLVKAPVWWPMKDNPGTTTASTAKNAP
# Chain of UniProt Q01082 (Q01082 whole entry, looked up): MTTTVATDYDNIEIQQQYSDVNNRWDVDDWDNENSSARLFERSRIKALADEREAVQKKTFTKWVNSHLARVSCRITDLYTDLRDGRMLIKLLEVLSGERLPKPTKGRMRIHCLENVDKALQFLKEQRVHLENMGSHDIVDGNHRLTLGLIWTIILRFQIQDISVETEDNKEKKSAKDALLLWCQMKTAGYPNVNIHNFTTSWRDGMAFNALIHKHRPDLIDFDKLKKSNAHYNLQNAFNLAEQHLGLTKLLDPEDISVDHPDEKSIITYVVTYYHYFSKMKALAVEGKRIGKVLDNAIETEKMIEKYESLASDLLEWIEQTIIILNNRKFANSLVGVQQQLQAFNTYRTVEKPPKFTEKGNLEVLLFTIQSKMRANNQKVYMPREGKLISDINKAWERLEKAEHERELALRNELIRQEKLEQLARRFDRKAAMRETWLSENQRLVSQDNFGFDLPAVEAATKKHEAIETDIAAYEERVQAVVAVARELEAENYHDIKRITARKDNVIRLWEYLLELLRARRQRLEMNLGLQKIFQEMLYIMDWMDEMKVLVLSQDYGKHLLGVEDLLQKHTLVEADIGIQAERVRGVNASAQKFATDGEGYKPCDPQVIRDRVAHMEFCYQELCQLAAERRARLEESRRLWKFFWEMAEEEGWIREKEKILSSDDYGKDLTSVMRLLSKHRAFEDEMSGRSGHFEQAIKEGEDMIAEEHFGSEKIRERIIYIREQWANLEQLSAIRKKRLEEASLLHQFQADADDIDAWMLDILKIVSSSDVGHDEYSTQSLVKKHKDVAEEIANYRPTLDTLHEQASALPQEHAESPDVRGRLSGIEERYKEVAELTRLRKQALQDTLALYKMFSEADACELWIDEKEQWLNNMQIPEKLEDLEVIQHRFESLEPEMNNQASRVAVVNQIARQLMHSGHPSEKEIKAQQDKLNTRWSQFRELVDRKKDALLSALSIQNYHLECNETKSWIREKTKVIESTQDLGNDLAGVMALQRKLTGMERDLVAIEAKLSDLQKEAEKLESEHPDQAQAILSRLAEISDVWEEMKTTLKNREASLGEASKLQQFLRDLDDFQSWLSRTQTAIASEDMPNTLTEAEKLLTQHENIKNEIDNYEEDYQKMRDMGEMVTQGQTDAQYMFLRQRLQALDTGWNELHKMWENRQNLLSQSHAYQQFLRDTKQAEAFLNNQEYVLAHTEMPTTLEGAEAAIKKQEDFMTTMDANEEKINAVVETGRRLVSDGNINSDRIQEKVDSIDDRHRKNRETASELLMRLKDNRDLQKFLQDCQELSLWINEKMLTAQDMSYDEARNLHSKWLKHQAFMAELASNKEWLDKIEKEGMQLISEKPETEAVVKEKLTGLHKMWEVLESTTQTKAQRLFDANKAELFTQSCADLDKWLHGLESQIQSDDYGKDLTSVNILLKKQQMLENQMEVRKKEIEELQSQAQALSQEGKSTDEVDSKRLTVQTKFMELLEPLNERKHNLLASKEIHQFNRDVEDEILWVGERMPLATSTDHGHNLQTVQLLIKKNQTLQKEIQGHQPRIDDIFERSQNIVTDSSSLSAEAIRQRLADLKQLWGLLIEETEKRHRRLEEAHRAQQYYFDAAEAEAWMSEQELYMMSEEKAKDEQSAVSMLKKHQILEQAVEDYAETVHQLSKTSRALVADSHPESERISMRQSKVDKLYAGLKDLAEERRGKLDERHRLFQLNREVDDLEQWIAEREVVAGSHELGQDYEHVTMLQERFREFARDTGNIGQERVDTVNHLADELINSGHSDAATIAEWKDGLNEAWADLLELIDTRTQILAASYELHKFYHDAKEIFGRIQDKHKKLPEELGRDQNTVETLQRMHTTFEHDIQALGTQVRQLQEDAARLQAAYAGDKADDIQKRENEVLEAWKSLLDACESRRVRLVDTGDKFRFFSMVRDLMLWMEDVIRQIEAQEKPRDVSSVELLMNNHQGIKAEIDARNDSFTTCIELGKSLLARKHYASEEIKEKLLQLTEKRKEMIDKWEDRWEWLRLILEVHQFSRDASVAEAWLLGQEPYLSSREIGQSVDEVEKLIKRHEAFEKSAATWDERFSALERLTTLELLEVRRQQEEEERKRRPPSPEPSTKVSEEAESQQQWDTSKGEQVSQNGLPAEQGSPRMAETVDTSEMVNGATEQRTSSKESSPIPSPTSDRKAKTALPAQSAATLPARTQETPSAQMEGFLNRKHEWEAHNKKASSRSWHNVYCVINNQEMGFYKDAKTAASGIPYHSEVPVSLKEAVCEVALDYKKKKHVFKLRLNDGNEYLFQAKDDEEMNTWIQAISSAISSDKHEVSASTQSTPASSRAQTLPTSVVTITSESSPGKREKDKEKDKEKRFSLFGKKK
row,Target,log2 ratio of iodoacetamide-alkyne labeling
1,COASY C140 (UniProt Q13057),1.16 (active)
2,ACTR3 C235 (UniProt P61158),1.28 (active)
3,NUP98 C1590 (UniProt P52948),0.601
4,THOP1 C682 (UniProt P52888),0.174
5,FHL1 C191 (UniProt Q13642),-0.117
6,UniProt P62753_C12,0.196
7,SORD C45 (UniProt Q00796),-0.0713
8,LLGL1 C1059 (UniProt Q15334),0.241
9,UniProt Q13247_C121,-0.0624
10,UniProt P61163_C34,0.205
11,FHL3 C150 (UniProt Q13643),0.146
12,NFKB2 C57 (UniProt Q00653),1.24 (active)
13,SPTBN1 C112 (UniProt Q01082),0.622
14,AKIRIN2 C3 (UniProt Q53H80),1.11 (active)
15,UniProt Q3LXA3_C24,0.218
16,LGALS3BP C496 (UniProt Q08380),1.72 (active)
17,AKAP13 C683 (UniProt Q12802),0.255
18,MDC1 C1742 (UniProt Q14676),0.0644

row,Target,log2 ratio of iodoacetamide-alkyne labeling
1,BOP1 C373 (UniProt Q14137),0.0315
2,PEX3 C65 (UniProt P56589),0.385
3,GTF2I C80 (UniProt P78347),0.0358
4,DLGAP5 C129 (UniProt Q15398),1.38 (active)
5,LLGL1 C697 (UniProt Q15334),0.999
6,TTLL12 C612 (UniProt Q14166),0.0779
7,ADAR C649 (UniProt P55265),0.375
8,DDX39B C198 (UniProt Q13838),-0.129
9,UniProt P55196_C942,1.05 (active)
10,PDCD11 C151 (UniProt Q14690),0.508
11,NCAPH C316 (UniProt Q15003),-0.0371
12,PPP5C C77 (UniProt P53041),0.135
13,DYNC1H1 C4216 (UniProt Q14204),0.162
14,TLE1 C526 (UniProt Q04724),1.15 (active)
15,TBCE C371 (UniProt Q15813),0.185
16,PCM1 C957 (UniProt Q15154),2.43 (active)
17,CLTC C870 (UniProt Q00610),0.621
